Screening data from PubChem BioAssay.
Rows were chosen to be rich in hits. Some 5.5% of all compounds tested hit in one or more screens of this group.
Mito fusion yeast – qHTS Assay for Small Molecule Inhibitors of Mitochondrial Division or Activators of Mitochondrial Fusion; 320,000 compounds, 0.23% hits; Potency, µM (doses to about 46.1 µM), without a hit: at the highest dose growth rescue (activation), hits mostly activators; S. cerevisiae fusion-defective mutant growth rescue, CellTiterGlo 48 h; note: % of control where 0% means no effect; nearly all actives have a fitted effect of over 45% in size
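S. cerevisiae fusion-defective temperature-sensitive mutants (e.g. fzo1-1, mgm1-5) grown 48 h at 37C in YPEG (ethanol/glycerol non-fermentable) medium with 23 nl compound per well; growth rescue read as CellTiterGlo luminescence.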
BCR signal inh – qHTS Assay to Find Inhibitors of Chronic Active B-Cell Receptor Signaling | ABC-DLBCL IkBa-CBG/CBR reporter, luminescence ratio, 4 h | Potency, µM (titrated, usually from 46.1 µM), for inactives: at the highest dose activity change, negative = inhibition, most hits filed as inhibitors | 340,000 compounds, 0.05% hits | AID 493014, 2011; active = well fitted inhibition curve with a large enough effect in the signal ratio, with a control signal flat, not every such curve was filed as active; inconclusive = small, poorly fitted or top-dose-only effect, or effect the other way, or a change in a side signal; the % refers to the signal ratio;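 note: plate controls were basal doxycycline-induced cells for no effect and cells given 10 µM MG132 for full effect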
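Concentration-response series (up to 46 uM) were applied to TMD8 dual-reporter cells for 4 h at 37C with doxycycline. Green/red ratio, after filter-overlap correction, defined %Activity; red signal alone was normalised to basal cells and zero luminescence.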
a7 integrin act – qHTS for Activators of Integrin-Mediated Alleviation for Muscular Dystrophy. 350,000 compounds, 0.064% hits. alpha7betagal myoblasts, beta-gal FDG fluorescence, 48 h. AID 624291, 2012. Potency, µM (series often up to 38.3 µM), for inactives: at the top dose activation, usual class: activators;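 note: 100% = response of the positive control SU9516; nearly all actives have a fitted effect of over 60% in size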
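Alpha7betagal+/- myoblasts (passage 13) were plated 16-24 hr, then exposed to compounds (1:260 dilution of DMSO stock) for 48 hours at 37C. After MPER lysis, β-galactosidase reporter activity was read as FDG fluorescence (ex 480/em 540) after 30 minutes.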
VP16 counter – VP16 counterscreen qHTS for inhibitors of ROR gamma transcriptional activity; Drosophila S2 Gal4-VP16 UAS-luciferase, luminescence, 20 h; Potency, µM (highest dose often 53.6 µM), inactives show at the top dose activity, negative = inhibition, hits mostly inhibitors; 310,000 compounds, 3.5% hits;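 note: Gal4-VP16 expression switched on by copper sulfate through the metallothionein promoter; % is set by controls: 0 for no effect and ±100 for the full control effect; nearly all actives have a fitted effect of over 50% in size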
RORgamma inh – qHTS for inhibitors of ROR gamma transcriptional activity; Potency, µM (top dose mostly 53.6 µM), without a hit: top-dose activity change, negative = inhibition, hits mostly inhibitors; AID 2551, 2010; 310,000 compounds, 5.4% hits; Nuclear receptor ROR-gamma (Mus musculus), P51450; Drosophila S2 Gal4-RORgamma UAS-luciferase reporter, 20 h; note: % is set by controls: 0 for no effect and ±100 for the full control effect; nearly all actives have a fitted effect of over 60% in size
Target sequence (P51450 whole entry, looked up, the tested form may be a part): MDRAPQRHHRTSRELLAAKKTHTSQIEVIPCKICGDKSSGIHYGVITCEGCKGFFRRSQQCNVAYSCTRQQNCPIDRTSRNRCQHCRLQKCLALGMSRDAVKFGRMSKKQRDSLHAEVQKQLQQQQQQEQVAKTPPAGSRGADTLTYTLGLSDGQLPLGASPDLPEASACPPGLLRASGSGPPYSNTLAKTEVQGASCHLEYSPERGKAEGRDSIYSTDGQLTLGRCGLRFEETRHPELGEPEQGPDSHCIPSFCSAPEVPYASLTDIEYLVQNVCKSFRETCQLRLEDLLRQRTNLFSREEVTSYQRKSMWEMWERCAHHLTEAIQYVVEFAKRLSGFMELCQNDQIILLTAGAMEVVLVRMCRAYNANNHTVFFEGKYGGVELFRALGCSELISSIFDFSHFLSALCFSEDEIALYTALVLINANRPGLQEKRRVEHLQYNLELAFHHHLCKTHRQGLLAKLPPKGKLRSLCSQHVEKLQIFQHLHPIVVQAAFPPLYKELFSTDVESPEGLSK
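ROR gamma transcriptional activity was tracked as Gal4-UAS luciferase output in stably transfected Drosophila Schneider cells, with compound added 1 hr before 700 uM copper sulfate induction and a 20 hr ambient-temperature incubation.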
uPA surface inh – qHTS for Inhibitors of Cell Surface uPA Generation | cell surface uPA generation assay, qHTS | 330,000 compounds, 0.31% hits | Potency, µM (series often up to 38.3 µM), without a hit: at the highest dose activity change, negative = inhibition, actives largely listed as inhibitors; active = well fitted inhibition curve with a large enough effect; inconclusive = small, poorly fitted or top-dose-only effect; inactive = no such curve, though single readings can be large or run the other way; tested in mouse RAW 264.7 cells; note: % is set by controls: 0 for no effect and ±100 for the full control effect; nearly all actives have a fitted effect of over 55% in size
Numbers without * were called inactive; ? = inconclusive; · = not tested or not shown; [ ] = another dose, or the depositor's remark. Unless noted, calls come from the whole dose curve; as a rule, active = well fitted curve in the direction sought with a large enough effect; inconclusive = small, poorly fitted or top-dose-only effect, or another doubt; inactive = no such curve, though single readings can be large; an effect the other way counts as inactive or inconclusive. Potency is the fitted concentration of half-maximal effect.

SMILES | Mito fusion yeast | BCR signal inh | a7 integrin act | VP16 counter | RORgamma inh | uPA surface inh
COc1ccc(N=Cc2c(O)ccc3ccccc23)cc1 | -3% | -13% | -9% | -24% | ? | -5%
CC(=O)Nc1ccc(C(=O)Nc2ccc(S(=O)(=O)N3CCCCC3)cc2)cc1 | -3% | -12% | -4% | -1% | 9% | 0%
CC(=O)N/C(=N/c1nc(C)cc(C)n1)Nc1ccc(C)cc1C | -2% | 1% | ? | -3% | 0% | -1%
O=c1[nH]cc(N=Cc2cc([N+](=O)[O-])ccc2O)c(=O)[nH]1 | -4% | -3% | · | -1% | -23% | ·
COc1ccc(-c2nnc(SCCC(=O)O)n2-c2ccccc2)cc1 | -6% | 6% | 3% | -17% | 13µM* | ·
N/C(=N\OC(=O)c1ccccc1Br)c1ccc([N+](=O)[O-])cc1 | 7% | ? | -31% | ? | ? | -6%
O=C1/C(=C/c2ccc([N+](=O)[O-])cc2)CCC1C1CCCC1 (stereo not given) | 9% | 2% | 19% | -1% | 3% | -5%
COC(=O)C1=C(C)NC(C)=C(C(=O)OC)C1c1ccc2ccccc2n1 | 0% | ? | 28% | 9% | -9% | 0%
COc1ccc(/C=C/C(=O)Nc2cc(C(F)(F)F)ccc2Cl)cc1 | -3% | 7% | -1% | -18% | -4% | 5%
COc1ccc(S(=O)(=O)NCc2ccccn2)cc1Cl | -3% | ? | -13% | -1% | -39% | 3%
CCN(CC(=O)NCc1ccc(Cl)cc1)C(=O)CCC(=O)c1ccc(F)cc1 | 3% | -11% | 6% | · | · | -3%
COc1cccc2cc(-c3n[nH]c(=S)n3C)oc12 | -2% | 3% | 10% | -19%[10 µM] | 3.5µM* | 3%
CCn1c(CCCOc2ccc(Cl)cc2Cl)n[nH]c1=S | 1% | ? | -6% | 3.2µM* | 2.8µM* | -1%
NCCCCCCNS(=O)(=O)c1ccc2c(Cl)cccc2c1 | · | · | · | 28µM* | ? | ·
C=CCn1c(C(c2ccccc2)c2ccccc2)n[nH]c1=S | 6% | ? | 0% | 7.9µM* | 7.9µM* | 2%
CC(=O)N1CCC[C@@]2(CCN(C(=O)Nc3cccc(C#N)c3)C2)C1 | · | · | · | -3% | 7% | ·
COc1ccccc1CC(=O)Nc1ccc(S(=O)(=O)N2CCOCC2)cc1 | 2% | -5% | 19% | -2% | 0% | -4%
CCC(=O)c1ccc(OCC(=O)O)cc1 | 5% | -1% | -15% | 1% | -3%[10 µM] | -1%
Cc1cccn2c(=O)nc(SCC(=O)N3CCC(C)CC3)nc12 | -1% | 2% | -17% | · | · | -6%
S=C(N/N=C/c1ccc2ncccc2c1)Nc1ccccc1 | 13% | 1% | 2% | ? | 1.3µM* | ?
COc1cc(OC)cc(C2=NC3(CCC(C)CC3)NC2=S)c1 (stereo not given) | 5% | ? | ? | 2% | 1.4µM* | 0%
COC(F)(F)C(Cl)Cl | · | · | · | -3% | 7% | ·
Cc1ccn2c(C(=O)N/N=C\c3cccs3)c(C)nc2c1 | 0% | ? | -7% | 1%[0.365 µM] | ? | 2%
CC(C)(C)c1ccc(C2CC2C(=O)N/N=C\c2ccc[nH]2)cc1 (stereo not given) | 1% | 14% | -43% | 6.3µM* | 10µM* | -18%
COc1cc(/C=C(\C#N)C(N)=O)cc(CSc2nc3ccccc3s2)c1O | · | · | · | 14µM* | 5.6µM* | ·
SMILES | Mito fusion yeast | BCR signal inh | a7 integrin act | VP16 counter | RORgamma inh | uPA surface inh
O=C(Nc1ccccc1C(=O)N1CCN(c2cccc(Cl)c2)CC1)C1=CSCCO1 | 35µM* | 2% | 1% | 0% | 19% | -4%
COc1cc2c(cc1NC(=O)COC(=O)[C@@H](NC(=O)c1ccccc1F)C(C)C)oc1ccccc12 | 12% | 17% | -31% | 11µM* | 10µM* | 5%
Cc1cccc2sc(NNC(=O)c3ccc(S(=O)(=O)N4CC(C)CC(C)C4)cc3)nc12 (stereo not given) | -9% | -6% | -54% | 1.4µM* | 0.71µM* | ?
CC(C)c1ccc(OCC(=O)NC2=NCCS2)cc1 | -5% | ? | 11% | -22%[10 µM] | 14µM* | 4%
Cc1cc(C(=O)N/N=C/c2ccccc2Br)no1 | 0% | ? | 7% | -1% | 2% | -3%
O=C(N/N=C/c1cccs1)c1cccc2cc[nH]c12 | 1% | ? | -4% | ? | 2.8µM* | ·
COc1ccc(C2CC(c3ccc(F)cc3)n3nc(NC(=O)c4ccco4)nc3N2)cc1 (stereo not given) | -1% | 9% | 0% | 13µM* | 7.1µM* | 4%
O=C(O)c1ccc2cccnc2c1O | 2% | ? | 0% | -20% | 14µM* | 6%
Cc1cccc(NC(=S)NNC(=O)Cc2ccccc2)c1 | 1% | ? | 5% | ? | 11µM* | 6%
CCS(=O)(=O)N1CCN(c2ncnc3sc(C)c(C)c23)CC1 | 4% | -11% | 3% | 10% | 21% | -2%
NC(=S)N/N=C/c1ccc(-n2nncc2-c2ccc(Cl)cc2)cc1 | 22µM* | ? | 6% | ? | 5.6µM* | -8%
NC(N)=N/N=C/c1ccc(OCc2ccc(Cl)cc2)cc1 | -2% | -14% | -11% | 7.1µM* | ? | -26%
Cc1c(C(=O)Nc2ccc(F)cc2)nnn1-c1cccc(C(F)(F)F)c1 | 12% | ? | -5% | 16µM* | ? | 2%
O=C(N/N=C/c1ccc[nH]1)c1cccc([N+](=O)[O-])c1 | -4% | ? | 46% | 10µM* | 7.9µM* | -5%
O=C(O)C12C3CCC(O3)C1(C(=O)O)C1CCC2O1 (stereo not given) | · | · | 23% | · | · | -2%
COc1ccc(Cl)cc1Nc1cc(C)nc2ncnn12 | · | · | -4% | · | · | ·
Cn1ccc2cc(-c3ccc4ncnc(NCc5cccs5)c4c3)ccc21 | -12% | ? | · | · | · | 7.9µM*
Fc1cc(Br)ccc1NC(=S)NCCc1ccccc1 | -7% | 1% | -28% | ? | 7.9µM* | -2%
COc1ccc(N2C(=S)N=C(Nc3ccccc3)C23CCCCC3)cc1 | 11% | 6% | 5% | -5% | ? | -4%
Cc1cccc(CSc2nc(N)c(C#N)c(-c3cccs3)c2C#N)c1 | 13µM* | 24% | -37% | ? | ? | 3%
O=C(NC(=S)Nc1cccnc1)c1ccccc1 | 3% | -29% | 24% | -7% | -40% | 1%
CC(Oc1ccc(Cl)cc1)C(=O)Nc1nccs1 (stereo not given) | -2% | ? | -17% | -15% | 14µM* | -2%
CCOC(=O)CSc1nc(-c2ccc(OC)cc2)ns1 | -1% | 14% | 11% | -26% | 10µM* | -1%
